In general, AC50 refers to the concentration giving half of the maximal activity seen.

The values below come from PubChem BioAssay (EPA / NIEHS).

Holding throughout (conditions): mRNA level, 48 h; actives raise or lower the signal
Read-out in assay [1]: Cyclin Dependent Kinase Inhibitor 1A (CDKN1A), CDKN1A (gene 1026)
Put plainly: LTEA_HepaRG_CDKN1A: Life Technologies and Expression Analysis (LTEA) Assay for Cyclin Dependent Kinase Inhibitor 1A (CDKN1A) using HepaRG (AID 2283450). The gist of the method:
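Read-out is CDKN1A mRNA by TaqMan qRT-PCR, normalized to three housekeeping genes and fitted in both directions against the DMSO baseline. Human HepaRG cells were treated 48 h with test chemicals up to 100 uM in half-log steps, 0.5% DMSO.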

Read-out in assay [2]: Cyclin D1 (CCND1), CCND1 (gene 595)
Put plainly: LTEA_HepaRG_CCND1: Life Technologies and Expression Analysis (LTEA) Assay for Cyclin D1 (CCND1) using HepaRG (AID 2283451). The gist of the method: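 HepaRG plated 48 h, medium switched to serum-free induction medium, chemicals added in duplicate (top 100 uM, half-log steps, 0.5% DMSO) for 48 h, cells lysed, RNA measured by TaqMan qRT-PCR.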

Read-out in assay [3]: catalase (CAT), CAT (gene 847)
Put plainly: LTEA_HepaRG_CAT: Life Technologies and Expression Analysis (LTEA) Assay for catalase (CAT) using HepaRG (AID 2283452).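 On AC50: TaqMan qRT-PCR signal normalized to ACTB GAPDH and POLR2A housekeeping genes.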 The gist of the method:
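Expression of CAT was quantified by TaqMan qRT-PCR with ACTB/GAPDH/POLR2A normalization after 48 h chemical exposure of HepaRG. Eight-point half-log series, top 100 uM, in 0.5% DMSO; gain or loss fitted against vehicle.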

Read-out in assay [4]: flavin-containing dimethylaniline monooxygenases 3 (FMO3), FMO3 (gene 2328)
Put plainly: LTEA_HepaRG_FMO3: Life Technologies and Expression Analysis (LTEA) Assay for flavin-containing dimethylaniline monooxygenases 3 (FMO3) using HepaRG (AID 2283453).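 On AC50: differentiated human HepaRG liver cells in serum-free induction medium.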 The method in brief: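 FMO3 transcript quantified by TaqMan qRT-PCR against three housekeeping genes after 48 h chemical exposure of HepaRG cells. Eight-point half-log series, top 100 uM, 0.5% DMSO vehicle; phenobarbital 1mM induction control; up- or down-regulation fitted.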

Read-out in assay [5]: Cytochrome P450 (CYP1A1), CYP1A1 (gene 1543)
Put plainly: LTEA_HepaRG_CYP1A1: Life Technologies and Expression Analysis (LTEA) Assay for Cytochrome P450 (CYP1A1) using HepaRG (AID 2283454). The gist of the method:
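HepaRG, 48 h post-plating switched to serum-free induction medium; 8-pt conc-response (top 100 uM, half-log, 0.5% DMSO), duplicates, 48 h. Lysis in RLT, TaqMan qRT-PCR for CYP1A1; gain or loss vs DMSO.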

Read-out in assay [6]: CFLAR gene, CFLAR (gene 8837)
Put plainly: LTEA_HepaRG_CFLAR: Life Technologies and Expression Analysis (LTEA) Assay for CFLAR gene using HepaRG (AID 2283455). The gist of the method:
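Transcript level by qRT-PCR (normalized to ACTB, GAPDH and POLR2A) after 48 h chemical exposure of HepaRG cells, top concentration 100 uM with half-log steps, 0.5% DMSO vehicle, duplicates; fitted bidirectionally against DMSO baseline.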

Read-out in assay [7]: growth arrest and DNA damage 45 (GADD45A), GADD45A (gene 1647)
Put plainly: LTEA_HepaRG_GADD45A: Life Technologies and Expression Analysis (LTEA) Assay for growth arrest and DNA damage 45 (GADD45A) using HepaRG (AID 2283458). The gist of the method:
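Transcript induction or loss, quantified by TaqMan qRT-PCR against three housekeeping genes, is the read-out. HepaRG cells received chemicals for 48 h across eight half-log concentrations from 100 uM in 0.5% DMSO; gain and loss fitted relative to DMSO.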

Read-out in assay [8]: Forkhead box O3 (FOXO3), FOXO3 (gene 2309)
Put plainly: LTEA_HepaRG_FOXO3: Life Technologies and Expression Analysis (LTEA) Assay for Forkhead box O3 (FOXO3) using HepaRG (AID 2283459). The gist of the method:
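FOXO3 transcript measured by qRT-PCR (normalized to ACTB, GAPDH, POLR2A) after 48 h exposure of HepaRG cells in serum-free induction medium. Duplicates, eight half-log concentrations up to 100 uM, 0.5% DMSO; gain or loss fitted against DMSO.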

Read-out in assay [9]: ABC Transporter (ABCB1), ABCB1 (gene 5243)
As to the kind of experiment: LTEA_HepaRG_ABCB1: Life Technologies and Expression Analysis (LTEA) Assay for ABC Transporter (ABCB1) using HepaRG (AID 2283460). The gist of the method: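 ABCB1 transcript level measured by TaqMan qRT-PCR against three housekeeping genes after 48 h chemical exposure of differentiated HepaRG cells. Top concentration 100 uM, half-log steps, eight points, 0.5% DMSO vehicle; bidirectional fit relative to DMSO.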

Read-out in assay [10]: ABC Transporter (ABCC3), ABCC3 (gene 8714)
As to the kind of experiment: LTEA_HepaRG_ABCC3: Life Technologies and Expression Analysis (LTEA) Assay for ABC Transporter (ABCC3) using HepaRG (AID 2283462). The gist of the method:
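Human HepaRG, 48 h dosing, 8-pt half-log series from 100 uM, 0.5% DMSO vehicle, duplicates. ABCC3 mRNA by TaqMan qRT-PCR, housekeeping-normalized; bidirectional curve fit vs DMSO.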

Read-out in assay [11]: ABC Transporter (ABCB11), ABCB11 (gene 8647)
Put plainly: LTEA_HepaRG_ABCB11: Life Technologies and Expression Analysis (LTEA) Assay for ABC Transporter (ABCB11) using HepaRG (AID 2283463). The method in brief:
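ABCB11 transcript levels quantified by TaqMan qRT-PCR against three housekeeping genes after 48 h chemical exposure of HepaRG cultures. Concentrations up to 100 uM in half-log steps, 0.5% DMSO vehicle; both induction and suppression scored.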

Read-out in assay [12]: ABC Transporter (ABCC2), ABCC2 (gene 1244)
As to the kind of experiment: LTEA_HepaRG_ABCC2: Life Technologies and Expression Analysis (LTEA) Assay for ABC Transporter (ABCC2) using HepaRG (AID 2283464). The method in brief:
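HepaRG, 48 h post-plating; serum-free induction medium; cpd 8-pt, 100 uM top, half-log, 0.5% DMSO, duplicate, 48 h. Readout: ABCC2 mRNA by qRT-PCR, norm. ACTB/GAPDH/POLR2A. Bidirectional fit vs DMSO baseline.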

Read-out in assay [13]: Broad substrate specificity ATP-binding cassette transporter ABCG2 (Homo sapiens) (UniProt Q9UNQ0)
Put plainly: LTEA_HepaRG_ABCG2: Life Technologies and Expression Analysis (LTEA) Assay for ABC Transporter (ABCG2) using HepaRG (AID 2283465). The method in brief:
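ABCG2 transcript was quantified by TaqMan qRT-PCR against three housekeeping genes in HepaRG cells. Cells were treated in duplicate for 48 h across an 8-point half-log series up to 100 uM, with 0.5% DMSO vehicle. Gain or loss versus DMSO was fit.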

Read-out in assay [14]: Peroxisomal acyl-coenzyme A oxidase 1 (ACOX1) gene, ACOX1 (gene 51)
As to the kind of experiment: LTEA_HepaRG_ACOX1: Life Technologies and Expression Analysis (LTEA) Assay for Peroxisomal acyl-coenzyme A oxidase 1 (ACOX1) gene using HepaRG (AID 2283467). The method in brief:
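ACOX1 transcript levels were quantified by TaqMan qRT-PCR against three housekeeping genes after 48 h chemical exposure of differentiated human HepaRG cells. Exposure used eight half-log steps topping at 100 uM, 0.5% DMSO vehicle, in duplicate. Bidirectional curve fits were made relative to DMSO.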

Read-out in assay [15]: Alkaline Phosphatase, Placental (ALPP) gene, ALPP (gene 250)
Put plainly: LTEA_HepaRG_ALPP: Life Technologies and Expression Analysis (LTEA) Assay for Alkaline Phosphatase, Placental (ALPP) gene using HepaRG (AID 2283468).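 On AC50: differentiated human HepaRG liver cells in serum-free induction medium.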 The method in brief:
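HepaRG, 48 h plating then 48 h dosing, serum-free induction medium, 0.5% DMSO. 8 conc, half-log, max 100 uM, duplicates. Endpoint: ALPP transcript by qRT-PCR, housekeeping-normalized; gain or loss fitted vs DMSO.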

Read-out in assay [16]: Bcl-2 (BAD) gene, BAD (gene 572)
Put plainly: LTEA_HepaRG_BAD: Life Technologies and Expression Analysis (LTEA) Assay for Bcl-2 (BAD) gene using HepaRG (AID 2283469). The method in brief: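 Read-out: qRT-PCR of BAD mRNA, normalized to three housekeeping genes. Human HepaRG cultures got 48 h chemical exposure in 0.5% DMSO, duplicate eight-point half-log series topping at 100 uM. Gain or loss of signal fitted versus DMSO vehicle.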

Read-out in assay [17]: Forkhead box O1 (FOXO1), FOXO1 (gene 2308)
Put plainly: LTEA_HepaRG_FOXO1: Life Technologies and Expression Analysis (LTEA) Assay for Forkhead box O1 (FOXO1) using HepaRG (AID 2283456). The method in brief: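 FOXO1 transcript quantified by qRT-PCR after 48 h chemical exposure (top 100 uM, half-log steps, 0.5% DMSO) of HepaRG cells, housekeeping-normalized (ACTB/GAPDH/POLR2A). Changes fitted in both directions relative to vehicle.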

Read-out in assay [18]: growth arrest and DNA damage 45 (GADD45B), GADD45B (gene 4616)
As to the kind of experiment: LTEA_HepaRG_GADD45B: Life Technologies and Expression Analysis (LTEA) Assay for growth arrest and DNA damage 45 (GADD45B) using HepaRG (AID 2283461). The gist of the method:
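HepaRG, ~100,000 cells/well, 48 h plating; serum-free induction medium; cpd 100 uM top, half-log x8, 0.5% DMSO, duplicate, 48 h; lysis in RLT, RNA isolation, qRT-PCR; norm ACTB/GAPDH/POLR2A; bidirectional fit vs DMSO.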

Active and inactive are the calls of the source. How the source made its calls: active means hit-call score of the fitted dose curve at least 0.9, where 1 is the maximum; inactive means score below 0.9.

Sequence of Broad substrate specificity ATP-binding cassette transporter ABCG2 (Homo sapiens) (Q9UNQ0 whole entry, looked up): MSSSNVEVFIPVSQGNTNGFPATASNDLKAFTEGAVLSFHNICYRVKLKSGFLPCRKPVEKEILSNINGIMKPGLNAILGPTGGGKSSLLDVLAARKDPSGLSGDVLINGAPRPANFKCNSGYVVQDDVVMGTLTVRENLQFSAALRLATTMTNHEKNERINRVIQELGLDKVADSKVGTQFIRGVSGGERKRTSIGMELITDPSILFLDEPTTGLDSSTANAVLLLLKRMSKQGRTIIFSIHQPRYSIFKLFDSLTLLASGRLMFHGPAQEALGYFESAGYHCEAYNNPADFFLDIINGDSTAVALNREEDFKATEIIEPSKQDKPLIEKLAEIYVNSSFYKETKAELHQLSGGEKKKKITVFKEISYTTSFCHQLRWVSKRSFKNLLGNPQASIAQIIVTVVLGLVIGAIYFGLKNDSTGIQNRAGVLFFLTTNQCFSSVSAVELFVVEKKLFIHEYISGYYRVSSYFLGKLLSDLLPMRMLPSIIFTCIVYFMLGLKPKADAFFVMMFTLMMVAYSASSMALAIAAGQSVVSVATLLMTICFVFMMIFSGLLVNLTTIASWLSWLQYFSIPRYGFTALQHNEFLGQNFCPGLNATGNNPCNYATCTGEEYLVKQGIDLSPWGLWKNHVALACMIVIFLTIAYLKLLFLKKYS

Consider `Cc1c(COC(=O)[C@@H]2[C@H](/C=C(\Cl)C(F)(F)F)C2(C)C)cccc1-c1ccccc1`, for which the compound was classed as inactive in assay [1], in assay [2], in assay [3], in [4], in assay [6] and in assay [7]. Besides, the compound was classed as inactive in assay [8], in assay [10], in [11], in assay [12], in assay [14] and in [15]. Besides, in assay [16], the compound was classed as inactive. Further, the values for the AC50 in assay [5], in assay [9] and in [13] were 33.6 µM (active), 28.3 µM (active) and 50 µM (active), respectively.

Consider `CCN(CC)C(=O)C(C)Oc1cccc2ccccc12` (stereo not drawn), for which the outcome in assay [2], in assay [6], in assay [17], in [7], in assay [8] and in [9] was inactive. Besides, the compound was classed as inactive in assay [10], in [12] and in assay [16]. Moreover, the AC50 in [3] is 81.2 µM (active); in assay [4], 82.9 µM (active); in [5] it was 36.9 µM (active); in [11] it was 50 µM (active); in assay [13], 50 µM (active); in assay [14], 69.8 µM (active). The AC50 in assay [15] was 84.3 µM (active).

Turning to `CC(C)(C)C(=O)C(Oc1ccc(Cl)cc1)n1cncn1` (stereo not drawn), the compound was classed as inactive in assay [1], in assay [2], in assay [4], in assay [6], in assay [7] and in assay [8]. Further, the outcome in assay [18], in assay [10], in [11], in assay [13], in assay [14] and in [15] was inactive. Further, the outcome in assay [16] was inactive. For the same compound, the AC50 is 37 µM (active) in assay [5] and 16.8 µM (active) in [12].

In the case of `CCNP(=S)(OC)O/C(C)=C/C(=O)OC(C)C` (stereo not drawn), the compound was classed as inactive in assay [1], in [2], in [3], in assay [4], in [6] and in assay [17]. In addition, the outcome in assay [7], in assay [8], in [10], in assay [11], in assay [14] and in assay [15] was inactive. Moreover, the outcome in assay [16] was inactive. The AC50 was 14.3 µM (active) in assay [5], 13.1 µM (active) in assay [12] and 13.6 µM (active) in assay [13].
